Shown is part of a subset that was picked to be rich in hits.
BoNT A protease = inhibitors of Botulinum neurotoxin A light chain protease; multiplex microsphere protease substrate cleavage, flow cytometry; inhibition, % at 10 µM; actives 0.17% (n = 360,000)
Autofluor counter = compound fluorescence in toxin protease inhibitor counterscreen; fluorescence intensity (no concentration beside the values); AID 624483; compound autofluorescence counterscreen, microsphere flow cytometry; stronger effect = higher value; actives 3.1% (n = 360,000); in the data active = fluorescence intensity above about 16000; inconclusive = no clear call, values can overlap the other calls
Anthrax LF inh2 = blocks Bacillus anthracis lethal factor protease | actives 0.12% (n = 360,000) | P15917 | AID 588501 | inhibition, % at 10 µM | multiplex microsphere protease cleavage assay, LF
TcdB inh = inhibitors of Clostridioides difficile toxin B glycohydrolase; TcdB glycohydrolase enzymatic assay, plate reader; inhibition, % at 9.99 µM; actives 0.24% (n = 350,000); in the data active = inhibition above about 10%
BoNT-F LC inh = BoNT F light chain protease inhibition; Multiplex microsphere protease cleavage assay, flow cytometry; inhibition, % at 10 µM; actives 0.22% (n = 360,000); in the data active = inhibition above about 35%, passing the limit was not always enough; inconclusive = no clear call, values can overlap the other calls
Large screens that a line does not name were inactive. Cut-off read from the data, not from the text of the source, unless noted: active = inhibition above about 30%; inconclusive = no clear call, values can overlap the other calls; inactive = below that.

Cc1c(NC(=O)C(C)OC(=O)C(NC(=O)c2ccco2)C(C)C)c(=O)n(-c2ccccc2)n1C (stereo unspecified)	BoNT A protease inconclusive, Autofluor counter 22112 (no result: TcdB inh)
COc1ccc(OCC(=O)OCCN2C(=O)c3ccccc3C2=O)cc1	Autofluor counter 20429 (no result: TcdB inh)
CC(NC(=O)c1ccc(F)cc1)c1nc2ccccc2n1Cc1ccccc1F (stereo unspecified)	Autofluor counter 26278
O=C(C[C@H]1CC[C@@H]2[C@H](COC[C@H](O)CN2Cc2cc(F)ccc2F)O1)N[C@H]1CCN(Cc2ccccc2)C1	none (no result: BoNT A protease, Autofluor counter, Anthrax LF inh2, BoNT-F LC inh)
COc1cccc(C2NC(=O)NC(O)(C(F)(F)F)C2C(=O)c2cccnc2)c1OC (stereo unspecified)	Autofluor counter 22761 (no result: TcdB inh)
O=c1cc(CSc2nnnn2-c2ccccc2)nc(Nc2ccc(F)cc2)[nH]1	Autofluor counter 23279 (no result: TcdB inh)
Cc1nc2sc(C(=O)O)c(N)c2c2c1COC(C)(C)C2	none (no result: TcdB inh)
CC(=O)NCCn1c(SCc2cc(=O)n3cc(Cl)ccc3n2)nc2ccccc2c1=O	BoNT A protease inconclusive, Autofluor counter 21005
O=C(Nc1ccon1)c1cc2c(s1)CCCC2	BoNT A protease inconclusive, Autofluor counter 22744
O=C(NC1CCCC1)c1ccc(CS(=O)(=O)c2cccc(C(F)(F)F)c2)o1	Autofluor counter 22398 (no result: TcdB inh)
Nc1c(N2CCCC2)cc(Cl)c2nonc12	none (no result: TcdB inh)
Cc1ccc(-c2cnc3c(c2)C(=O)N([C@@H](C)CO)C[C@@H](C)[C@@H](CN(C)C(=O)c2cccc(F)c2)O3)cc1	none (no result: BoNT A protease, Autofluor counter, Anthrax LF inh2, BoNT-F LC inh)
CO/N=C/c1ccc(N2CCN(C(=O)c3ccc(C)cc3)CC2)c([N+](=O)[O-])c1	Autofluor counter 24171 (no result: TcdB inh)
COc1ccc(Br)cc1C(=O)Nc1ccccc1N1CCCC1	none
C[C@@H]1CN([C@@H](C)CO)C(=O)c2cc(C#Cc3ccc(F)cc3)cnc2O[C@@H]1CN(C)C(=O)Nc1ccc(F)cc1	none (no result: BoNT A protease, Autofluor counter, Anthrax LF inh2, BoNT-F LC inh)
CCN1C/C(=C/c2ccc(N3CCOCC3)cc2)C(=O)/C(=C/c2ccc(N3CCOCC3)cc2)C1	BoNT A protease 37
O=C(c1ccccc1)N1CCCC(C(=O)N2CCCCCC2)C1 (stereo unspecified)	Autofluor counter 24585 (no result: TcdB inh)
O=C(Nc1cccc2ncccc12)c1ccc(-c2ccc(Br)cc2)o1	Autofluor counter 20512 (no result: TcdB inh)
COc1ccc(NC(=O)CNc2cccc(C#N)c2)cc1Cl	BoNT-F LC inh inconclusive (no result: TcdB inh)
COc1ccc2ccccc2c1CN1CCN(C)CC1	BoNT A protease inconclusive, Autofluor counter 19346 (no result: TcdB inh)
COc1cccc(NC(=O)N[C@@H]2CC[C@@H](CC(=O)N3CCN(C)CC3)O[C@H]2CO)c1	none (no result: BoNT A protease, Autofluor counter, Anthrax LF inh2, BoNT-F LC inh)
CO[C@H]1CN(C)C(=O)c2ccc(NS(=O)(=O)CC(F)(F)F)cc2OC[C@H](C)NC[C@@H]1C	none (no result: BoNT A protease, Autofluor counter, Anthrax LF inh2, BoNT-F LC inh)
Cc1noc(C)c1NC(=O)N(C)C[C@@H]1OCCCC[C@@H](C)Oc2ccc(NC(=O)c3ccccc3)cc2C(=O)N([C@@H](C)CO)C[C@H]1C	none (no result: BoNT A protease, Autofluor counter, Anthrax LF inh2, BoNT-F LC inh)
O=C(CCSCCc1ccccn1)Nc1ccccn1	none (no result: TcdB inh)
O=C(NCc1ccccc1)Oc1cccc(Cl)c1	Autofluor counter 19856 (no result: TcdB inh)
OC(CNC1CCCC1)COc1c(F)cc(Br)cc1F (stereo unspecified)	Autofluor counter 16538 (no result: TcdB inh)
COc1cccc(CN2[C@@H]3CN(C(=O)CC(F)(F)F)c4ccccc4[C@@H]3[C@@H]2CO)c1	none (no result: BoNT A protease, Autofluor counter, Anthrax LF inh2, BoNT-F LC inh)
O=C(NCc1cccc(F)c1)c1cccc2c1C(=O)c1ccc(N3CCC(Cc4ccccc4)CC3)cc1S2(=O)=O	none (no result: TcdB inh)
COc1ccc(NC(=O)c2cccc(OC(F)F)c2)cc1Cl	BoNT A protease inconclusive, Autofluor counter 23117 (no result: TcdB inh)
Cc1ccc(C(=O)N(c2ccccn2)C(C)c2ccco2)cc1C (stereo unspecified)	BoNT A protease inconclusive, Autofluor counter 21171 (no result: TcdB inh)
O=S(=O)(N[C@@H]1CC[C@@H](CCn2cc(C3CC3)nn2)O[C@H]1CO)c1ccc(Cl)cc1	none (no result: BoNT A protease, Autofluor counter, Anthrax LF inh2, BoNT-F LC inh)
Cc1cc2cc(CNC(=S)Nc3ccc(OC(F)(F)F)cc3)ccc2n1C	BoNT A protease 60
CN(C)c1ccc(-c2nnn(CC(=O)Nc3ccccc3N3CCOCC3)n2)cc1	none
CCOC(=O)C1=C(CSCC(=O)OC)NC(=O)NC1c1cc(C)ccc1C (stereo unspecified)	Autofluor counter 22020 (no result: TcdB inh)
COc1ccc(NC(=O)N(C)C[C@@H]2Oc3c(NC(=O)c4nc5ccccc5s4)cccc3C(=O)N([C@H](C)CO)C[C@@H]2C)cc1	none (no result: BoNT A protease, Autofluor counter, Anthrax LF inh2, BoNT-F LC inh)
O=C(Cn1nc(C(F)(F)F)c2c1CCCC2)NC1CCCC1	Autofluor counter 23402 (no result: TcdB inh)
CC(C)C(=O)NC(Nc1ccccc1F)C(Cl)(Cl)Cl (stereo unspecified)	Autofluor counter 21522 (no result: TcdB inh)
O=C(C[C@H]1C=C[C@@H](NC(=O)Nc2ccc3c(c2)OCO3)[C@H](CO)O1)NCc1ccc(Cl)cc1	none (no result: BoNT A protease, Autofluor counter, Anthrax LF inh2, BoNT-F LC inh)
CC(C)CC#Cc1cnc2c(c1)C(=O)N([C@H](C)CO)C[C@H](C)[C@H](CN(C)C(=O)c1ccccc1F)O2	none (no result: BoNT A protease, Autofluor counter, Anthrax LF inh2, BoNT-F LC inh)
